Experimental data taken from PubChem BioAssay AID588855 (National Center for Advancing Translational Sciences (NCATS), 2011).
The whole screen tested about 410,000 compounds, of which about 5,000 (1.2%) were called active. A call without a number means that no potency is given here. Inconclusive results (about 13%) are left out. The sample holds actives, similar compounds and a random draw of the others, so the mix is not that of the screen. The call rests on the fitted dose curve; in most records, active means well fitted inhibition curve with a large enough effect; inconclusive means small, poorly fitted or top-dose-only effect; inactive means no such curve, though single readings can be large or run the other way.

assay: qHTS for Inhibitors of TGF-b; conditions: HepG2 CAGA-GFP TGF-b/SMAD3 reporter, GFP fluorescence, 18 h, TGF-beta stimulated, 500 pg/mL final; series mostly up to 46.1 µM; further: nearly all actives have a fitted effect of over 65% in size
Summary of the method: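 GFP signal (ex488/em500-530) from TGF-beta-stimulated HEPG2 CAGA-GFP cells, 500 pg/mL final, 18 h at 37 degrees C in DMEM plus 1% FBS, normalized to unstimulated and DMSO-stimulated controls.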
Potency means the concentration at half of the fitted maximal effect.

Row | Compound | Potency
1 | CCOc1ccc(CNC(=O)c2ccc(CS(=O)c3ccccc3)o2)cc1 (stereo not drawn) | inactive
2 | CN1C[C@@H](CO)O[C@@H](n2cnc3c(N4CCN(CCO)CC4)ncnc32)C1 | inactive
3 | CCc1ccc(OCCCn2c(CCCNC(=O)C3CCCCC3)nc3ccccc32)cc1 | inactive
4 | CN(C)C(CNC(=O)c1ccc(OCc2cn3ccccc3n2)cc1)c1ccco1 (stereo not drawn) | inactive
5 | O=C(NCCCN1CCN(c2cccc(Cl)c2)CC1)c1nnc(Cc2ccc(F)cc2Cl)o1 | 10 µM (active)
6 | CCOC(=O)c1[nH]c2ccccc2c1N=C(C)N(CC)CC | inactive
7 | C=C(C)C(=O)O[C@H]1C/C(C)=C\C(=O)/C=C(\C)[C@H](O)[C@@H]2OC(=O)C(=C)[C@@H]21 | 3.55 µM (active)
8 | Cc1c(CNC2CCCCC2)c(C(=O)O)c(C)n1Cc1cccc(Cl)c1 | inactive
9 | CC1CC(C)CN(c2oc(-c3ccc(OCc4ccc(Cl)cc4)cc3)nc2C#N)C1 (stereo not drawn) | inactive
10 | Cc1ccccc1CSc1nc2c([nH]c3ccccc32)c(=O)n1C | inactive
11 | CN(C)C(=O)c1cccc(-c2cnc3c(NC=O)cc(-c4ccc(C(=O)N5CCOCC5)cc4)cn23)c1 | inactive
12 | CCOC(=O)c1ccc(-c2ccc(/C=C(\C#N)C(=O)Nc3ccc(C)cc3)o2)cc1 | inactive
13 | COc1ccc(NC(=O)c2sc3nc[nH]c(=O)c3c2C)cc1 | inactive
14 | CCn1cc(C(=O)NCCc2ccccc2)c(=O)c2cc(S(=O)(=O)N3CCCCCC3)ccc21 | inactive
15 | CN(C(=O)CCN1C(=O)/C(=C/c2ccccc2F)SC1=S)C1CCS(=O)(=O)C1 (stereo not drawn) | inactive
16 | COc1ccc(S(=O)(=O)n2nc(C)c(S(=O)(=O)N3CCCCCC3)c2C)cc1 | inactive
17 | CCOC(=O)C1CCN(c2nc3c(S(=O)(=O)c4ccc(CC)cc4)nnn3c3ccc(Cl)cc23)CC1 | inactive
18 | Cc1cccc(OCCSc2nc3ccccc3n2CC(=O)N2CCCCC2)c1C | 12.6 µM (active)
19 | Fc1cccc(Cc2c(-c3cccc(Cl)c3)nc3ccc(Br)cn23)c1 | 14.1 µM (active)
20 | O=C(Cn1nc(Cc2cccnc2)c2ccccc2c1=O)NCC1CCCO1 (stereo not drawn) | inactive
21 | O=C(C1COc2ccccc2O1)N(Cc1cccnc1)c1nc2c(F)cc(F)cc2s1 (stereo not drawn) | inactive
22 | COC(=O)c1ccc(NC(=O)c2cccc3c2C(=O)N(C2CCCCC2)C3)cc1 | inactive
23 | O=C(C[C@H]1C[C@H](C(=O)N2CCOCC2)[C@@]2(CCC3CCCC3)c3[nH]c4ccc(Cl)cc4c3CCN2C1=O)NCc1ccco1 | inactive
24 | O=C(CCc1ccc(O)cc1)NN=Cc1cc(Br)ccc1O | inactive
25 | COc1cc2nc(C#Cc3nc4cc(OC)c(OC)cc4[nH]3)[nH]c2cc1OC | inactive

Row | Compound | Potency
26 | CCCOc1ccc(-c2cccc(NS(=O)(=O)c3ccccc3)c2)nn1 | 10 µM (active)
27 | COc1ccc(C2C(=O)N(C3CCCCC3)CC(=O)N2Cc2ccccc2Cl)cc1OC (stereo not drawn) | inactive
28 | COc1cccc(-c2cccc(NC(=O)C3CCN(C4CCC4)CC3)c2)c1 | inactive
29 | O=S(=O)(NCCS(=O)(=O)N1CCN(c2ccccc2)CC1)c1ccc(Cl)cc1 | inactive
30 | CC(C)C[C@H]1CNC(=S)N1C[C@H]1CCCN1C[C@H](Cc1ccc(O)cc1)N1C[C@H](Cc2ccc(O)cc2)N(CC2CCCCC2)C1=S | 15.8 µM (active)
31 | Cc1ccc(-c2cc(-c3coc4ccccc4c3=O)c3c(n2)-c2cc(Cl)ccc2OC3)cc1 | inactive
32 | Cc1cccc(OCC(=O)N(Cc2ccc(C(C)C)cc2)Cc2ccco2)c1C | inactive
33 | COc1ccc(OC)c(CNC(=O)c2c3c(nc4ccccc24)C(=O)N(C2CCCCC2)C3)c1 | inactive
34 | C[C@@]12C(=O)N(c3cccc(Br)c3)C(=O)N1[C@H](c1ccc(Cl)cc1)[C@@H]1C(=O)N(C3CCCCC3)C(=O)[C@@H]12 | 11.2 µM (active)
35 | CN(N=O)c1ccc(C=C2c3ccccc3-c3ccccc32)cc1 | inactive
36 | Oc1c(CN2CCN(c3ccc(F)cc3)CC2)cc(Cl)c2cccnc12 | 7.08 µM (active)
37 | CCCCOc1ccc(CN2C(=O)C(=O)c3cc(Br)cc(C)c32)cc1OC | 10 µM (active)
38 | CCCCC(CCCC)c1ccc(C=Nc2ccc(/C=C/c3ccnc4ccccc34)cc2)cc1 | inactive
39 | COc1ccc(N2CCN(c3nc(-c4ccccc4F)nc4ccccc34)CC2)cc1 | inactive
40 | O=C(COC(=O)c1ccccc1OCCOc1ccccc1)Nc1cccc(Br)c1 | inactive
41 | COC(=O)c1ccc2nc(C3CCCCC3)c(Cc3cccc(F)c3)n2c1 | inactive
42 | CC1=C(c2ccc(C)cc2)S(=O)(=O)NC1=NCCCN1CCN(c2cc(C)ccc2C)CC1 | 20 µM (active)
43 | CCN([C@H](CO)C(C)C)S(=O)(=O)c1ccccc1Br | inactive
44 | CCOC(=O)c1c(SCC(=O)Nc2cccc(C)c2C)nc(=O)[nH]c1C | inactive
45 | Cc1ccc(-n2ncc3c(NCCCn4ccnc4)ncnc32)cc1Cl | inactive
46 | CCn1c(CNC(=O)C23CC4CC(CC(C4)C2)C3)nnc1SCC(=O)Nc1ccc(OC)cc1 | inactive
47 | COc1ccccc1NC(=O)c1cc(S(=O)(=O)NCCc2ccccc2)ccc1F | inactive
48 | FC(F)(F)c1cccc(N/N=C/c2ccccc2)c1 | 11.2 µM (active)
49 | CC(C)(C)c1ccc(C(=O)C[n+]2cccc3cc(Cl)ccc32)cc1 | inactive
50 | CCOc1ccc(NC(=O)c2c(NC(=O)Cc3ccccc3)sc3c2CCC(C)C3)cc1 (stereo not drawn) | inactive

Row | Compound | Potency
51 | Cc1cc(C(=O)Nc2cccc(C(F)(F)F)c2)c2c(C)nn(-c3cccc(F)c3)c2n1 | 7.08 µM (active)
52 | COc1ccc(C2(O)C(=O)Nc3ccccc32)cc1 (stereo not drawn) | inactive
53 | Cc1ccc(-n2c(SCC(=O)c3ccccc3)nc3c([nH]c4ccccc43)c2=O)cc1 | inactive
54 | CCN1CCN(c2ccc(/C=C/c3ccnc4ccccc34)cc2)CC1 | inactive
55 | CC(=O)c1cccc(-c2cnc3c(NC=O)cc(-c4ccc(N(C)C)cc4)cn23)c1 | 4.47 µM (active)
56 | Cc1ccc(CNC(=O)CSc2c3c(nc4cc(Cl)ccc24)CCCC3)cc1 | inactive
57 | Brc1cccc[n+]1Cc1cccc(C[n+]2ccccc2Br)c1 | inactive
58 | CN1c2ccc(C=O)c3c(C=O)ccc(c23)N(C)C1(C)C | 20 µM (active)
59 | Cc1ccc(-c2nc3cccc(C)n3c2Nc2ccc3c(c2)OCCO3)cc1 | inactive
60 | Cc1ccc(Nc2c(-c3ccc(N(C)C)cc3)nc3nc[nH]n23)cc1 | inactive
61 | CCN(C(=O)CN1C(=O)/C(=C/c2ccc(F)cc2)SC1=S)C1CCS(=O)(=O)C1 (stereo not drawn) | inactive
62 | COc1ccc(CCNC(=O)c2cc(=O)c3c(C)cc(C)cc3o2)cc1OC | inactive
63 | CCOc1ccc(S(=O)(=O)c2cn(Cc3ccccc3)c3ccc(OCC)cc3c2=O)cc1 | inactive
64 | Cc1cccc(N2CCN(C3=C(c4ccccc4)C(=O)c4ccccc43)CC2)c1C | inactive
65 | CCOc1ccc(CCN2C(=S)N([C@@H](CC(C)C)CN3CCC[C@@H]3CN3C(=S)NC[C@@H]3Cc3ccc(O)cc3)C[C@@H]2Cc2ccc(O)cc2)cc1 | 11.2 µM (active)
66 | COc1ccc(C(=O)Nc2nonc2-c2ccc(OC)c(OC)c2)cc1Cl | inactive
67 | Cc1cc(C)nc(S/C=C/C(=O)c2ccccc2)n1 | 3.16 µM (active)
68 | CN(C)CCNC(=O)c1ccc(Cl)c2cc3ccccc3nc12 | 3.55 µM (active)
69 | NC(=O)C1CCN(C(=O)c2cccc(NC(=O)c3nsc4ccccc34)c2)CC1 | inactive
70 | COc1ccccc1N1CCN(C2C(=O)c3ccccc3N2C(C)=O)CC1 (stereo not drawn) | inactive
71 | Cc1ccc(C(=O)Nc2ccc(OCc3cc(=O)n4c(C)csc4n3)cc2)cc1 | inactive
72 | O=C(Nc1ccc(Br)cn1)c1ccc([N+](=O)[O-])cc1Cl | inactive
73 | Cc1cccc(C(=O)Nc2nnc(S(=O)(=O)N3CCCCCC3)s2)c1 | inactive
74 | OC[C@@H]1O[C@H](n2cnc3c(SCc4ccccc4)ncnc32)[C@H](O)[C@H]1O | inactive
75 | Cc1cccc(C)c1NC(=O)CN(C)C(=O)CCC(=O)c1ccccc1 | inactive

Row | Compound | Potency
76 | CN(C)c1ccc(/C=C2\C=Cc3ccccc32)cc1Br | inactive
77 | CCCCSc1ncnc2c1sc1nc(N3CCOCC3)c3c(c12)CCCC3 | inactive
78 | COCCNc1nc(NCc2ccc(NC(C)=O)cc2)c2sccc2n1 | inactive
79 | CCOC(=O)c1sc(NC(=O)/C=C/c2ccc(C(C)C)cc2)c(C(=O)OCC)c1C | inactive
80 | N#C/C=C/N1CCN(Cc2ccc3c(c2)OCO3)CC1 | inactive
81 | COc1ccccc1-c1cc(C(F)(F)F)nc(S(=O)(=O)CCCC(=O)Nc2cc(C)ccc2O)n1 | inactive
82 | CCOc1ccccc1C(=O)Nc1ccc(S(=O)(=O)N2CCCCC2c2cccnc2)cc1 (stereo not drawn) | inactive
83 | Oc1cccc2cc(-c3ccncc3)cnc12 | 3.55 µM (active)
84 | Cc1ccn2c(-c3csc(Nc4ccc(C(=O)O)cc4)n3)c(C)nc2c1 | inactive
85 | NC(c1csc(NC(=O)Nc2cccc(C(F)(F)F)c2)n1)C1CCCCC1 (stereo not drawn) | 6.31 µM (active)
86 | COc1ccc(OCCCn2c(C)nc3cc(C)c(C)cc32)cc1 | inactive
87 | CN(CC(=O)Nc1cccc(C(F)(F)F)c1)S(=O)(=O)c1cccs1 | inactive
88 | Cc1cc(C)cc(NC(=O)CSc2oc(-c3ccccc3)nc2S(=O)(=O)c2ccc(Cl)cc2)c1 | inactive
89 | Cc1cccc(N2CCN(C(=O)Cn3ncc4c5ccccc5n(C)c4c3=O)CC2C)c1 (stereo not drawn) | inactive
90 | CC(C)(C)SCCNC(=O)c1cccc([N+](=O)[O-])c1 | inactive
91 | Cc1ccc(Cl)cc1NC(=O)CSc1nc2ccccc2nc1Cc1ccccc1 | inactive
92 | Cc1nnc(C)n1-c1ccc(C(=O)Nc2cccc(Br)c2)cc1 | inactive
93 | Cc1csc(NC(=S)Nc2cccc(Cl)c2)n1 | 8.91 µM (active)
94 | CC(=O)c1nn(-c2ccc(OC(F)(F)F)cc2)nc1Nc1ccccc1 | inactive
95 | COc1ccccc1CNS(=O)(=O)c1ccc2c(c1)NC(=O)CS2 | inactive
96 | Cc1onc(-c2ccc(F)cc2F)c1C(=O)Nc1cccc(C(F)(F)F)c1 | 12.6 µM (active)
97 | CCOC(=O)Nc1ccc2c(c1)N(C(=O)CCCl)c1ccccc1[S@]2=O | 7.08 µM (active)
98 | Cc1nnc(N2CCC(C(=O)Nc3ccc(F)cc3)CC2)c2nn(-c3ccc(Cl)cc3)c(C)c12 | 10 µM (active)
